# Results: PubChem BioAssay (NCATS)
# Inconclusive results are not listed. Where a call stands in place of a potency, no number is given. Activity calls are given as the source filed them. Calls follow the shape of the dose curve; as a rule, active = well fitted inhibition curve with a large enough effect; inconclusive = small, poorly fitted or top-dose-only effect; inactive = no such curve, though single readings can be large or run the other way.
# Assay: qHTS Screen of the MIPE 4.0 Collection Against Ewings Sarcoma (EW8) (AID 1259255); also: nearly all actives have a fitted effect of over 35% in size
# Settings: EW8 Ewing sarcoma viability, CellTiter-Glo, 48 h; series mostly up to 45.8 µM
# From the text: There is a large unmet medical need for treatments for Ewing sarcoma, a pediatric sarcoma. We sought to identify compounds that inhibited Ewing sarcoma cells in vitro with the goal to then test promising drugs in two drug combinations in vitro to look for synergistic drug combinations. Promising combinations would then proceed to additional validation, including in vivo testing.
# Using the NCATS developed oncology compound library called the Mechanism of Interrogation Plate (MIPE), four Ewing sarcoma cell lines were evaluated (TC32, TC71, RDES, EW8). Compounds, in a 12-point titration series, were incubated with cells for 48 hours and the read out was cell viability (CellTiter-Glo from Promega). These initial experiments were used to select appropriate concentrations of each single agent for subsequent two-drug matrix combinations such that the concentrations in the matrices would span both activity and non-activity.
# Cells, in the log phase of growth, were seeded in 5 uL of RPMI plus 5% FBS, […] L-glutamine, 100 U/ml penicillin and 100 ug/ml streptomycin into 1536-well solid-bottom white tissue culture treated Greiner Bio One Plates (789173-F) using a MultiDrop Combi (Thermofisher Scientific) dispenser and a small sterile cassette. One column was media alone to be used as a :"no cells" control. The plates were then covered with sterilized stainless steel gasketed lids from Kalypsys. After allowing cells to attach for 4 hours, 23 nL of test compound or control (negative control DMSO and positive control 9.2 uM Bortezomib-final) were added from a 1536-well polypropylene compound source plate to each well using a 1536 head pin tool from Kalypsys. Cells were then incubated for 48 hours at 37C, 95% relative humidity and 5% CO2. After 48 hours, plates were removed from the incubator and 3 uL of CellTiter-Glo (Promega) was added using an Aurora Flying Reagent Dispenser Bioraptor. Plates were incubated at room temperature for 10 minutes prior to reading the luminescence on the Viewlux (PerkinElmer). The relative luciferase units are used to calculate the percent activity using the activity of DMSO in the cells and no cells columns for normalization of no inhibition and full inhibition respectively.
# Potency is read from the fitted curve at half-maximal effect.
row,Compound,Potency
1,CCCCc1oc2ccc(NS(C)(=O)=O)cc2c1C(=O)c1ccc(OCCCN(CCCC)CCCC)cc1,16.6 µM (active)
2,Cc1c(-c2ccc(O)cc2)n(Cc2ccc(OCCN3CCCCCC3)cc2)c2ccc(O)cc12,inactive
3,CC(C)(C)C(=O)OCOP(=O)(COCCn1cnc2c(N)ncnc21)OCOC(=O)C(C)(C)C,0.209 µM (active)
4,O=C(N[C@H](CO)[C@H](O)c1ccc([N+](=O)[O-])cc1)C(Cl)Cl,inactive
5,COc1cnc(NS(=O)(=O)c2ccc(N)cc2)nc1,inactive
6,O=NN(CCCl)C(=O)NC1CCCCC1,inactive
7,CCn1cc(C(=O)O)c(=O)c2cc(F)c(N3CCNCC3)nc21,inactive
8,O[C@@H](CNC[C@H](O)[C@H]1CCc2cc(F)ccc2O1)[C@@H]1CCc2cc(F)ccc2O1,20.9 µM (active)
9,CCOC(=O)[C@H](CCc1ccccc1)N[C@H]1CCc2ccccc2N(CC(=O)O)C1=O,23.5 µM (active)
10,Nc1nc(F)nc2c1ncn2[C@@H]1O[C@H](CO)[C@@H](O)[C@@H]1O,0.469 µM (active)
11,NC(=O)N1c2ccccc2CC(=O)c2ccccc21,inactive
12,COc1ccc2c(c1)c(CC(=O)OCC(=O)O)c(C)n2C(=O)c1ccc(Cl)cc1,inactive
13,CC(=O)Oc1ccccc1C(=O)Nc1ncc([N+](=O)[O-])s1,21.5 µM (active)
14,CNS(=O)(=O)CCc1ccc2[nH]cc(C3CCN(C)CC3)c2c1,2.64 µM (active)
15,COc1cc([C@@H]2c3cc4c(cc3[C@H](O)[C@H]3COC(=O)[C@H]23)OCO4)cc(OC)c1OC,inactive
16,COc1ccc(C(=O)CC(=O)c2ccc(C(C)(C)C)cc2)cc1,2.09 µM (active)
17,CCCc1nc(C)c2c(=O)[nH]c(-c3cc(S(=O)(=O)N4CCN(CC)CC4)ccc3OCC)nn12,3.72 µM (active)
18,CO[C@@]12[C@H](COC(N)=O)C3=C(C(=O)C(C)=C(N)C3=O)N1C[C@@H]1N[C@@H]12,0.0662 µM (active)
19,O=S(=O)(c1cccc2cnccc12)N1CCCNCC1,inactive
20,S=P(N1CC1)(N1CC1)N1CC1,6.62 µM (active)

row,Compound,Potency
1,Cc1onc(-c2ccccc2Cl)c1C(=O)N[C@@H]1C(=O)N2[C@@H]1SC(C)(C)[C@@H]2C(=O)O,inactive
2,Cc1nnc(NS(=O)(=O)c2ccc(N)cc2)s1,13.2 µM (active)
3,O=C(O)c1cc(=O)[nH]c(=O)[nH]1,inactive
4,CNCC[C@H](Oc1cccc2ccccc12)c1cccs1,7.43 µM (active)
5,CC(=O)[C@H]1CC[C@H]2[C@@H]3CCC4=CC(=O)CC[C@]4(C)[C@H]3CC[C@]12C,9.35 µM (active)
6,CCN(CC)CC#CCOC(=O)C(O)(c1ccccc1)C1CCCCC1 (stereo not given),inactive
7,CCOC(=O)[C@H](CCc1ccccc1)N[C@H]1CS[C@H](c2cccs2)CN(CC(=O)O)C1=O,5.9 µM (active)
8,Oc1c(Cl)cc(Cl)c2cccnc12,8.33 µM (active)
9,CC1CC2C3CCC4=CC(=O)C=C[C@]4(C)[C@@]3(F)[C@@H](O)C[C@]2(C)[C@@]1(O)C(=O)CO (stereo not given in full),inactive
10,Cc1cccc(Nc2ccncc2S(=O)(=O)NC(=O)NC(C)C)c1,inactive
11,CN1CCN(c2c(F)cc3c(=O)c(C(=O)O)cn(CCF)c3c2F)CC1,inactive
12,C#CCN[C@@H]1CCc2ccccc21,inactive
13,O=C(NCC1CN(c2ccc(N3CCOCC3=O)cc2)C(=O)O1)c1ccc(Cl)s1 (stereo not given),inactive
14,NC(=O)c1cccnc1,inactive
15,CN(CCOc1ccc(CC2SC(=O)NC2=O)cc1)c1ccccn1 (stereo not given),inactive
16,N[C@@H](Cc1ccc(O)c(O)c1)C(=O)O,inactive
17,OCc1ccc(-c2nn(Cc3ccccc3)c3ccccc23)o1,1.18 µM (active)
18,CNNCc1ccc(C(=O)NC(C)C)cc1,inactive
19,CCn1cc(C(=O)O)c(=O)c2cc(F)c(N3CCN(C)CC3)cc21,inactive
20,CC(C)NCC(O)c1ccc(NS(C)(=O)=O)cc1 (stereo not given),16.6 µM (active)
